DAX1 inh-1 = DAX1 (NR0B1) inhibitors on StAR promoter, primary screen, cell-based, luminescence, SF-1 (NR5A1), full-length DAX-1 | AID 652010, 2013 | HEK293T StAR-luciferase reporter, SF-1/DAX-1 repression relief | inhibition, % at 6.8 µM | 370,000 tested, 1.1% active;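 active = inhibition above the mean over all tested compounds plus 3 SD, cut at about 3.6% in these data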;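 also: 0% = DAX-1 cells with DMSO and 100% = cells lacking DAX-1 with DMSO; higher inhibition means more luminescence from relief of DAX-1 repression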
DAX1 inh-2 = DAX1 (NR0B1) inhibitors, primary screen, cell-based, HEK293, Gal4-DAX1, luciferase luminescence | HEK293 Gal4-DAX1 luciferase reporter | Nuclear receptor subfamily 0 group B member 1 (Homo sapiens), P51843 | AID 504766, 2011 | 340,000 tested, 0.99% active | inhibition, % at 6.75 µM;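 active = inhibition above the mean over all tested compounds plus 3 SD, cut at about 4.2% in these data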;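 also: 0% = DAX1-transfected cells with DMSO and 100% = empty-vector control cells with DMSO; inhibition shows as a rise in luminescence from relieved DAX1 repression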
Target sequence (P51843 207-470 limits assumed): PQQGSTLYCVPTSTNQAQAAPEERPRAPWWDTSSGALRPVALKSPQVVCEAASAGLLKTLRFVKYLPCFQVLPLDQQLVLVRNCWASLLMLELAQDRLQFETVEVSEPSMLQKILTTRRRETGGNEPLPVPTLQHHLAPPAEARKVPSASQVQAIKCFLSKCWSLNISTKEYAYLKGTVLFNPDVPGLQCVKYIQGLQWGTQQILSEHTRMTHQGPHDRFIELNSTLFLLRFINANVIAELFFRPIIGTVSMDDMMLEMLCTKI
ssDAF-12 act = S. stercoralis DAF-12 nuclear receptor activators, primary screen, cell-based, luminescence, HEK293, GRIP1 co-expression, lit1-tk-luc. AID 652126, 2013. activation, % at 6.8 µM. HEK293 ssDAF-12/GRIP1 lit1-tk-luc reporter; % of 3 µM dafachronic acid response. Nuclear hormone receptor DAF-12 (Strongyloides stercoralis). 370,000 tested, 1% active;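 active = activation above the mean over all tested compounds plus 3 SD, cut at about 0.9% in these data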;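 also: 0% = DMSO-only wells and 100% = 3 µM delta7-dafachronic acid wells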
hgDAF-12 ag = H. glycines DAF-12 receptor agonists, primary screen, cell-based, luminescence, HEK293, GAL4 fusion, UAS-luciferase. Nuclear hormone receptor DAF-12 (Heterodera glycines), GAL4 fusion. HEK293 GAL4-hgDAF12 UAS-luciferase reporter, agonist luminescence; normalized to butyrate control. activation, % at 6.8 µM. 370,000 tested, 1.8% active. AID 687014, 2013;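 active = activation above a cutoff set at the mean of all screened compounds plus 3 SD, cut at about 10% in these data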;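 also: 0% = DMSO wells and 100% = sodium butyrate wells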
SMARCA2 activ = SMARCA2 (BRM) function activators, primary screen, cell-based, luminescence, high throughput; AID 652017, 2013; MG213 cells, MMTV-luciferase reporter, dexamethasone, overnight; 370,000 tested, 1% active; activation, % at 9.1 µM; in the data active = activation above about 7.8%;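 also: 0% = vehicle wells and 100% = reference activator wells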
hcDAF-12 act = H. contortus DAF-12 nuclear receptor activators, primary screen, cell-based, luminescence, HEK293, lit1-tk-luc reporter | HEK293 hcDAF-12 lit1-tk-luc reporter; 0% DMSO, 100% Δ7-dafachronic acid | activation, % at 6.8 µM | 370,000 tested, 1.4% active;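 active = activation above the mean of all tested compounds plus 3 SD, cut at about 5.5% in these data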;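 also: 100% = response to 3 µM Δ7-dafachronic acid high control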
DAX1 conf = DAX1 (NR0B1) inhibitors relieving SF-1 repression, confirmation, cell-based, luminescence, HEK293T, full-length DAX-1, SF-1 activated StAR promoter; shares compounds with DAX1 inh-1; HEK293T StAR-promoter luciferase reporter, SF-1/DAX-1 repression; inhibition, % at 6.8 µM; 2,400 tested, 87% active; AID 652134, 2013;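 active = inhibition above the average of every tested compound plus 3 SD, cut at about 3.8% in these data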;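 also: 0% = DAX-1 cells with DMSO and 100% = no DAX-1 control cells with DMSO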
SF1 AF2mut Luc = StAR reporter signal changes without DAX1, counter-screen for DAX1 inhibitor project, cell-based, luminescence, AF-2 mutant SF-1, transactivation; shares compounds with DAX1 inh-1; HEK293 StAR-luciferase, SF-1 AF2 mutant; inhibition, % at 6.8 µM; 2,400 tested, 78% active; AID 652136, 2013;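 active = inhibition above the mean of all tested compounds plus 3 SD, cut at about 3% in these data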;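 also: 0% = DAX-1 transfected cells with DMSO and 100% = cells without DAX-1 with DMSO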
SMARCA2 conf = SMARCA2 (BRM) function activators, confirmation, cell-based, luminescence, triplicate; 3,500 tested, 30% active; shares compounds with SMARCA2 activ; MG213 cells, MMTV-luciferase with dexamethasone, overnight; MG213 cells expressing E1A, Rb sequestered; DMSO wells 0%, reference activator 100%; AID 652260, 2013; activation, % at 9.1 µM;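 active = activation above its plate's cutoff, the mean activation of tested wells plus 3 SD, cut at about 7.9% in these data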
GAL4-VP16 Luc = GAL4-VP16 luciferase reporter activation, counter-screen for SMARCA2 (BRM) activator project, cell-based, pG5luc, luminescence, high throughput. shares compounds with SMARCA2 activ. activation, % at 9.1 µM. 3,500 tested, 41% active. HEK293 GAL4-VP16 pG5luc reporter; scaled: DMSO wells 0%, SAHA wells 100%;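 active = activation above the solvent-only control well mean plus 3 SD, averaged across control plates, cut at about 5.2% in these data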
LXRb hcDAF ctr = LXR agonists, Gal4 luciferase reporter, confirmation, counter-screen for hcDAF-12 agonist project, cell-based, luminescence, HEK293, H. contortus campaign; activation, % at 6.8 µM; AID 743027, 2013; shares compounds with hcDAF-12 act; HEK293 Gal4-LXR tk-luc reporter, 24 h; normalized: DMSO 0%, positive control 100%; 3,400 tested, under 10 active;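 active = mean percent activation of the reporter above a cutoff set as the average over tested compounds plus their standard deviation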
Target sequence (P55055 whole entry, looked up, the tested form may be a part): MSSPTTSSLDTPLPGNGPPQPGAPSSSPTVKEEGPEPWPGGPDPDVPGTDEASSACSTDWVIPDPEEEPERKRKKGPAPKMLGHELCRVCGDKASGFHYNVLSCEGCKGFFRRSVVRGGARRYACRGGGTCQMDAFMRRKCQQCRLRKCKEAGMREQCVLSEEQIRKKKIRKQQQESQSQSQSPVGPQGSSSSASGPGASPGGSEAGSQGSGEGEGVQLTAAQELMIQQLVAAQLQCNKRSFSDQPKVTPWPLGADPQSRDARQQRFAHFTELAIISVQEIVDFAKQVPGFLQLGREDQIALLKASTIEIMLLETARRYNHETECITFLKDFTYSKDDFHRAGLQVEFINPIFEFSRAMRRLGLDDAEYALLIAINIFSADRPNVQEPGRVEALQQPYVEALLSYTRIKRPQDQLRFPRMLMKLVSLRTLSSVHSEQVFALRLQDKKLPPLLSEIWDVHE
hcDAF12 conf = H. contortus DAF-12 receptor agonists, confirmation, cell-based, luminescence, HEK293, lit1-tk-luc, triplicate; shares compounds with hcDAF-12 act; HEK293 hcDAF-12 lit1-tk-luc reporter; % of Δ7-dafachronic acid response; activation, % at 6.8 µM; 3,400 tested, 61% active; AID 743032, 2013;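 active = mean activation across triplicate tests above the threshold derived from the earlier primary screen, cut at about 5.5% in these data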;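 also: 0% = DMSO only wells and 100% = 3 µM Δ7-dafachronic acid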
hgDAF12 ag = H. glycines DAF-12 receptor agonists, confirmation, cell-based, luminescence, HEK293, GAL4-LBD fusion; activation, % at 6.8 µM; HEK293 GAL4-hgDAF12 luciferase reporter, agonist mode; percent of butyrate response; shares compounds with hgDAF-12 ag; 3,300 tested, 80% active;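 active = mean activation over triplicate wells above the hit cutoff derived from the earlier primary screen, cut at about 11% in these data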;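 also: 0% = DMSO low control and 100% = 2 mM sodium butyrate high control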
LXRb DAF12 ctr = LXR agonists, Gal4 luciferase reporter, confirmation, counter-screen for hgDAF-12 agonist project, cell-based, luminescence, HEK293, H. glycines campaign; shares compounds with hgDAF-12 ag; 24 h; activation, % at 6.8 µM; 3,300 tested, under 10 active; AID 743051, 2013;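 active = mean activation of the triplicate above a set limit carried over from the primary screen, none filed active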
* marks the source's active call; other numbers are inactive results; x = not tested or not shown. An excerpt weighted towards active compounds, which were near 4.8% of everything screened.

SMILES	DAX1 inh-1	DAX1 inh-2	ssDAF-12 act	hgDAF-12 ag	SMARCA2 activ	hcDAF-12 act	DAX1 conf	SF1 AF2mut Luc	LXRb hcDAF ctr	hcDAF12 conf	hgDAF12 ag	LXRb DAF12 ctr	others
COC(=O)Nc1nnc(/C=C/c2ccccc2)s1	2	0	0	3	-2	3	x	x	x	x	x	x
CCn1c(/C=N/Nc2ccc(C(=O)O)cc2)nc2ccccc21	0	1	-1	-1	0	1	x	x	x	x	x	x
O=C(Nc1ccccc1)c1ccc(-c2ccc(F)cc2)s1	7.1*	2	1.0*	13*	0	5	11*	7.0*	x	x	18*	1
O=C1CC(c2ccccc2)=NO1	0	1	-1	-1	-1	1	x	x	x	x	x	x
CC(=Nc1ccc(Cl)cc1N)c1c(O)cc(C)oc1=O	9.8*	x	1.6*	24*	9.0*	10*	3	1	0	5.6*	16*	0	SMARCA2 conf=5;GAL4-VP16 Luc=15*
Cc1ccc(CNC(=O)c2ccc(N3CCC4(CC3)CC(c3cccc(Br)c3)=NO4)c([N+](=O)[O-])c2)cc1	0	0	-2	2	0	-1	x	x	x	x	x	x
COc1ccc(-c2nc(C#N)c(NCCCn3ccnc3)o2)cc1OC	0	0	-1	1	-3	-1	x	x	x	x	x	x
CCC(=O)Nc1cc2nn(-c3ccc(OC)cc3)nc2cc1C	5.1*	5.5*	0	16*	6	6	13*	3.3*	x	x	14*	1
CCN(c1ccccc1)S(=O)(=O)c1ccc(Cl)c(NC(=O)Nc2ccc(Cl)cc2C#N)c1	0	-1	-1	0	1	0	x	x	x	x	x	x
Brc1ccc(OCc2cn3ccccc3n2)cc1	6.5*	0	0	20*	2	4	9.2*	4.6*	x	x	16*	1
COC(=O)c1sc2nc3c(cc2c1N)CCCC3	5.1*	3	0	25*	4	6.5*	13*	6.8*	x	x	18*	1
Cc1nnc(N2CCOCC2)c2nn(-c3ccccc3)c(C)c12	-1	1	-2	-1	-4	-1	x	x	x	x	x	x
C/C(=N\Nc1cccc2cccnc12)c1ccc[nH]1	7.5*	2	1.3*	20*	7	10*	14*	5.2*	1	9.9*	18*	1
COc1ccc(-c2coc3cc(O)ccc3c2=O)cc1OC	1	2	-1	9	5	0	x	x	x	x	x	x
CCOC(=O)CSc1nc2cc(OC)ccc2cc1C#N	4.8*	2	1	13*	4	7.2*	15*	8.1*	1	5	20*	1
Cn1cccc1C(=O)C(=O)Nc1ccc(Cl)cc1	5.1*	0	1.4*	14*	7	11*	15*	9.2*	2	8.6*	20*	1
CN(C)c1ccc(C=Cc2cnccn2)cc1	6.7*	-1	0	18*	2	5	16*	9.8*	x	x	16*	1
CCCCCOc1ccc(/C=c2\sc3nc(=O)c(-c4ccccc4)nn3c2=O)cc1OC	0	-1	-1	1	0	1	x	x	x	x	x	x
Cc1cc(C)cc(OCC(=O)N2CCN(c3ncccn3)CC2)c1	-1	0	-1	0	-2	-1	x	x	x	x	x	x
Nc1c2c(nc3sc4c(c13)CCCCC4)CCCCC2	5.0*	1	1	16*	3	5.8*	8.7*	3.5*	x	x	16*	1
CC(=O)c1ccc(NC(=O)Nc2ccc(Cl)cc2)cc1	6.5*	2	0	15*	4	7.1*	6.6*	5.8*	1	7.4*	16*	1
NS(=O)(=O)c1ccc(NC(=S)NC(=O)c2ccco2)cc1	1	-1	0	0	0	1	x	x	x	x	x	x
O=C(Nc1ccc2sccc2c1)c1ccc(Cl)s1	9.0*	2	1.4*	21*	1	15*	20*	11*	2	12*	23*	1
